Vif-APOBEC3F blk = qHTS for Inhibitors of Vif-A3F Interactions: qHTS | Potency, µM (highest dose often 46.1 µM), inactives show at the highest dose activity, negative = active | actives 0.2% (n = 390,000) | HeLa A3F-eYFP + Vif (tagged APOBEC3F with the HIV-1 protein that degrades it), YFP fluorescence increase | AID 602313, 2012; note: potency is the fitted concentration of half-maximal effect; % of control where 0% means no effect; nearly all actives have a fitted effect of over 65% in size
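HeLa cells stably expressing Vif plus C-terminally eYFP-tagged A3F were seeded, incubated overnight at 37 deg C, dosed with compound, incubated overnight again at 37 deg C. Yellow fluorescence (Ex 488/Em 500-530) reported blocked Vif-mediated A3F-eYFP degradation.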
TRPML1 agonist = qHTS for Agonists of the Human Mucolipin Transient Receptor Potential 1 (TRPML1); Mucolipin-1 (Homo sapiens), Q9GZU1; actives 0.12% (n = 410,000); activation, % (test concentration not listed); TRPML1-expressing cells, Ca2+ dye fluorescence, FDSS; in the data active = activation above about 50%; inconclusive = mostly about 30% to 49%; note: 0% is about no effect
Target sequence (Q9GZU1 whole entry, looked up): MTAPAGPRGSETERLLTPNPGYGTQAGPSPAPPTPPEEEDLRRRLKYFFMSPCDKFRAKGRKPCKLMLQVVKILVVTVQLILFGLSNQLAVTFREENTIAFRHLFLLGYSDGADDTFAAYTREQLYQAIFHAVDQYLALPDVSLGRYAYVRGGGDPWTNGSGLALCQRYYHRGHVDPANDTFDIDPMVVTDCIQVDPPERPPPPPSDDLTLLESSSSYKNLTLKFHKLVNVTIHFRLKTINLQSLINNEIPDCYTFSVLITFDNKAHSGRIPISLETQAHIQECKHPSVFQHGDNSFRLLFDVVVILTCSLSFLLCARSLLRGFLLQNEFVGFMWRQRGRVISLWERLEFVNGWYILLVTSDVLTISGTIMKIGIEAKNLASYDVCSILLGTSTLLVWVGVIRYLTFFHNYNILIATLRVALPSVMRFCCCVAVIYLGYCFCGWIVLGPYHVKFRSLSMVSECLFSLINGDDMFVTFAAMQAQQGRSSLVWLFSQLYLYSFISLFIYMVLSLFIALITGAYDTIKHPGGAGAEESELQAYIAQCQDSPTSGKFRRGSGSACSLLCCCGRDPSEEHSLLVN
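In this qHTS format, compounds were pin-transferred onto Ca8-dye-loaded TRPML1-DL cells induced with Tet overnight, and intracellular Ca2+ fluorescence was recorded kinetically for 110 s after a 10 s baseline. A subsequent 4uM final 54-4 (EC80) addition followed by a second 110 s read served as the antagonist phase.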
12-LOX inh = Primary qHTS assay for inhibitors of human arachidonate 12S-lipoxygenase (ALOX12): Round 2; Polyunsaturated fatty acid lipoxygenase ALOX12 (Homo sapiens), P18054; purified 12hLO, xylenol orange hydroperoxide absorbance; Potency, µM (titrated, usually from 108 µM), without a hit: at the top dose activity change, negative = inhibition, usual class: inhibitors; actives 1.1% (n = 580,000); AID 1671190, 2021; note: potency is the fitted concentration of half-maximal effect; % is set by controls: 0 for no effect and ±100 for the full control effect
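Purified human 12hLO (150 nM final) in 25 mM Hepes, 0.01% Triton X-100, pH 7.0 was preincubated 15 min at room temperature with compound. Then 40 uM arachidonic acid was added, 30 min. Hydroperoxide was read by Fe-XO absorbance ratio 573/405 nm.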
TRPML1 blocker = qHTS for Inhibitors of the Human Mucolipin Transient Receptor Potential 1 (TRPML1); Mucolipin-1 (Homo sapiens), Q9GZU1; TRPML1-inducible cells, Ca2+ dye fluorescence, FDSS; stronger effect = lower value; inhibition of EC80 agonist-evoked calcium signal; activity change, negative = inhibition, % (no concentration beside the values); actives 0.02% (n = 390,000); AID 624415, 2012; in the data active = activity change below about -50%; inconclusive = between about -30% and that limit;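 note: stimulus is agonist 54-4 at its EC80 concentration; % is set by controls: 0 for no effect and ±100 for the full control effect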
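Tet-induced TRPML1-DL cells loaded with Ca8 no-wash calcium dye were read kinetically on FDSS. Compound addition was followed by EC80 agonist 54-4 (4 uM final); inhibition was read over 110 s.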
Vif-APOBEC3G blk = qHTS for Inhibitors of Vif-A3G Interactions: qHTS; AID 602310, 2012; HeLa A3G-eYFP + Vif (tagged APOBEC3G with the HIV-1 protein that degrades it), YFP fluorescence, overnight; Potency, µM (top dose mostly 46.1 µM), for the others: at the top dose activity, negative = active, hits mostly inhibitors; actives 0.076% (n = 410,000); note: potency is the fitted concentration of half-maximal effect; % is set by controls: 0 for no effect and ±100 for the full control effect; nearly all actives have a fitted effect of over 60% in size
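Read-out is eYFP fluorescence (Ex 488/Em 500-530) from Vif-expressing HeLa A3G-eYFP cells; more signal means A3G escaped Vif-mediated degradation. Cells plated overnight, compound pinned in, incubated overnight at 37 deg C.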
Glioma ERSR ind = qHTS for Inducers of the Endoplasmic Reticulum Stress Response (ERSR) in Human Glioma: qHTS | U87-MG GRP78 promoter luciferase reporter, 16 h | Potency, µM, for the others: at the top dose activation, usual class: activators | actives 0.02% (n = 420,000) | AID 602332, 2012; note: potency is the fitted concentration of half-maximal effect; series mostly up to about 76 µM; % of control where 0% means no effect; nearly all actives have a fitted effect of over 35% in size
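Stably transfected U87-MG human glioma cells carrying a GRP78-based luminescent sensor were seeded at 1000 cells/well, pin-dosed with compounds and incubated 16 h. Luciferase reagent was then added, and end-point luminescence was read after 10 min at room temperature.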
* marks the source's active call; other numbers are inactive results; u = inconclusive; x = not tested or not shown; [ ] = remark or other dose. Only some compounds are listed: those with a hit (about 1.3% of all), similar ones and a draw of the others. Unless noted, calls come from the whole dose curve; as a rule, active = well fitted curve in the direction sought with a large enough effect; inconclusive = small, poorly fitted or top-dose-only effect, or another doubt; inactive = no such curve, though single readings can be large; an effect the other way counts as inactive or inconclusive.

SMILES	Vif-APOBEC3F blk	TRPML1 agonist	12-LOX inh	TRPML1 blocker	Vif-APOBEC3G blk	Glioma ERSR ind
COc1cc(C(=O)NCC2CCCO2)cc(Cl)c1OCC(C)C (stereo not drawn)	x	x	-26%	x	x	x
CC(=O)NC(c1ccco1)c1cc(F)c2cccnc2c1O (stereo not drawn)	u	x	-20%	x	u	-2%
Cc1cc(OC(=O)c2ccc(Cl)cc2Cl)c([N+](=O)[O-])c(=O)[nH]1	-3%	0	u	10	1%	-2%
O=C1c2ccccc2-c2onc3ccc(NCCCn4ccnc4)c1c23	u	75*	x	6	2%	-3%
COC(=O)C1=C(C(=O)OC)SC(=C(Cl)C(=S)Sc2ccccn2)S1	x	x	4.5µM*	x	x	x
Fc1ccccc1Nc1n[nH]c(=S)s1	13%	2	25µM*	27	-1%	4%
Cc1noc(C)c1-c1nccc(-n2ccnc2)n1	x	x	45µM*	x	x	-5%
S=c1sc2c(s1)SCCCCS2	x	x	-68%	x	x	x
Cc1ccc(C)c(SC(C)C(=O)NC2CCCC2)c1 (stereo not drawn)	x	x	4%	x	x	x
Cc1cc(NC(=O)CN2C(=O)NC(c3ccc(Cl)cc3)C3=C2COC3=O)ccc1Br (stereo not drawn)	x	x	8.9µM*	x	x	x
CCOC(=O)C1CCCN(CC(=O)N2CCCc3c2c(=O)oc2ccc(OCc4ccccc4)cc32)C1 (stereo not drawn)	3%	0	22µM*	9	0%	-1%
Cc1nn(C(C)C(=O)NCc2ccco2)c(C)c1[N+](=O)[O-] (stereo not drawn)	-2%	-1	5%	-9	0%	-3%
CC(=O)Nc1ccc(Sc2ncccc2C(=O)Nc2ccc(OC(F)(F)F)cc2)cn1	-13%	52*	-21%	-7	-7%	13%
O=C(CCS(=O)(=O)c1cc2c3c(c1)CCN3C(=O)CC2)Nc1ccc(F)c(Cl)c1	x	x	14µM*	x	x	x
Cc1ccc(/C=N/NC(=O)CC#N)cc1	x	x	75%	x	x	x
CCOC1=CC2=C(C(=O)C(Cl)=CC2=O)[C@@H]2CN(S(=O)(=O)c3ccc(C)cc3)[C@@H](c3ccccc3)[C@H]12	x	-1	0.89µM*	x	u	-12%
O=C1CC(SC(=S)C2CCCC2=O)C(=O)N1 (stereo not drawn)	-14%	0	22µM*	-24	1%	-2%
O=C(O)c1[nH]c2ccccc2c1C(c1cc(Br)ccc1O)c1c(C(=O)O)[nH]c2ccccc12	-1%	-1	u	-4	1%	-3%
Cc1ccc(S(=O)(=O)Nc2c(NC3CCCC3)c3ccccc3oc2=O)cc1	x	x	-24%	x	x	x
CCN(CC)c1ccc2cc(-c3nc(-c4ccc(Cl)cc4Cl)cs3)c(=O)oc2c1	7.1µM*	9	-29%	-4	-21%	-2%
Fc1ccc(CNc2ncnc3onc(-c4cc(F)cc(F)c4)c23)cc1	x	x	-10%	x	x	x
O=C(CSc1ncnc2c1sc1cccc(F)c12)NCCN1CCN(Cc2ccccc2)CC1	x	x	0%	x	x	x
O=C(NC1CCCCC1)N1CCC(c2nnc3n2CCNC3)CC1	x	x	13µM*	x	x	x
COc1ccccc1Nc1nc(-c2ccc3c(c2)CC(C)N3S(C)(=O)=O)cs1 (stereo not drawn)	x	x	40µM*	x	x	x
Cc1cc(/C=C2\SC(=S)N(C)C2=O)c(C)n1-c1ccccc1O	11µM*	20	u	-18	u	1%
SMILES	Vif-APOBEC3F blk	TRPML1 agonist	12-LOX inh	TRPML1 blocker	Vif-APOBEC3G blk	Glioma ERSR ind
CCOCc1cc(CN2CCN(c3ccccc3OC)CC2)c(O)c2ncccc12	x	0	u	-13	x	x
N#Cc1ccccc1Sc1ccccc1C(=O)NCCc1ccc2c(c1)OCCO2	x	x	-24%	x	x	x
CCCCn1c(N)c(N(CC(C)C)C(=O)c2cc(-c3ccc(OC)c(OC)c3)nc3ccccc23)c(=O)[nH]c1=O	-3%	0	u	-1	-5%	0%
O=C(O)c1ccc(N/N=C/c2ccc(-c3ccccc3)cc2)cc1	-12%	-1	u	14	-28%	2%
CCOc1ccc(NC(=S)NCCCc2ccccc2)cc1	6%	1	u	8	0%	0%
Cc1ccc(S(=O)(=O)Nc2cc(Br)cc3cccnc23)cc1	x	0	x	8	u	34%
COC(=O)c1ccc(Cl)cc1NC(=O)N(Cc1ccc(OC)cc1)C1CCN(C(C)=O)CC1	-11%	6	2%	29	0%	4%
CCOP(=O)(OCC)c1nc(-c2ccco2)oc1NCc1ccc(F)cc1	x	x	10%	x	x	x
O=C1N2CCCc3cccc(c32)C12Nc1ccccc1S2 (stereo not drawn)	-2%	1	25µM*	0	-8%	-3%
N#CC1=C(S)N(c2ccccc2)C(c2ccc(-c3cc(Cl)ccc3Cl)o2)NC1=O (stereo not drawn)	1%	0	u	-19	2%	5%
O=C(NCC(c1cccs1)N1CCOCC1)c1cc2ccccc2o1 (stereo not drawn)	-5%	0	4%	13	-3%	-2%
CCn1nccc1C(=O)N1CCC2(CC1)NC(=O)N(c1ccccc1)N2	x	x	5.6µM*	x	x	x
COc1ccc(C(=O)NC(=S)Nc2ccc(CN3CCOCC3)cc2)cc1Cl	3%	1	32µM*	21	1%	-6%
Cc1ccc(/C=C2/NC(=O)N(Cc3ccccc3)C2=O)o1	u	1	32µM*	16	-23%	6%
Cc1cccc(C(=O)N2CCN(c3ccc([N+](=O)[O-])c(-n4nc(C)c5ccccc5c4=O)c3)CC2)c1	x	x	6%	x	x	x
CC(C)c1ccc(-c2nc3cc(NC(=O)c4cccnc4)ccc3o2)cc1	x	x	40µM*	x	x	x
CN(CC(=O)Nc1ccccc1C(F)(F)F)Cc1c(O)ccc2ccccc12	18%	1	7.1µM*	2	-8%	-3%
CCONC(=O)COC(c1ccccc1)c1ccccc1	x	x	0%	x	x	x
Cc1ccccc1Nc1nc(-c2sc(NC(=O)c3ccco3)nc2C)cs1	0%	-1	7.9µM*	-8	2%	1%
COC(=O)c1ccc2nc(-c3ccc(Cl)cc3)c(Cc3ccc(OC)cc3C)n2c1	x	0	u	x	x	x
CCc1ccc2c(COC(=O)c3[nH]c(C)c(C(C)=O)c3C)cc(=O)oc2c1	x	x	-27%	x	x	x
COc1ccc(Oc2c(C)oc3cc(OCc4ccc(F)cc4)ccc3c2=O)cc1	x	x	5%	x	x	x
COc1ccc(-c2cc(C(=O)NC3CC3)c3c(C4CCNC4)noc3n2)cc1 (stereo not drawn)	x	x	6%[6.33 µM]	x	x	x
CCC(C)NC(=O)CCc1nnc2n(CCc3ccccc3)c(=O)c3ccccc3n12 (stereo not drawn)	x	x	13%	x	x	x
O=C(/C=C\NCC(=O)c1ccccc1)c1ccc(F)cc1	-2%	0	-20%	5	5%	-1%
